PubChem BioAssay (NCI)
This is part of a sample that, as a whole, favours compounds with a hit. Of some 83,000 tested, about 20% had one in any assay.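 48-hour exposure, single concentration, 96-well plates; percent growth endpoint where 0 means no net growth. Active: below 10.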 Calls of active or inactive are those of the source.

These molecules were tested on RPMI-8226 leukemia (assay: NCI-60 one-dose screen, 48 h (100 = growth as untreated, 0 = no growth, -100 = all killed)). Settings: 10 µM unless noted.
Experimental: Growth inhibition of the RPMI-8226 human tumor cell line is measured as a screen for anti-cancer activity. Cells are grown in 96 well plates and exposed to the test compound for 48 hours. Compounds are tested at a single concentration, which is 10^-5 M for most compounds. The reported endpoint is percent growth (GI% or GIPRCNT), where numbers from 0 - 100% represent growth inhibition, and numbers from -100% - 0 represent cell death. For example, a value of 40 represents 60% growth inhibition. A value of 0 means no net growth occurred over the course of the experiment. A value of -40 indicates 40% of cells at the beginning of the experiment died by the end of the experiment. A value of -100 means all cells are dead at the end of the experiment.
NCI-60 Human Tumor Cell Lines Screen was performed using the standard one-dose NCI protocol, which is described in more detail at https://dtp.cancer.gov/discovery_development/nci-60/default.htm.
Compounds with GIPRCNT values below 10 were considered active. Activity score was based on GIPRCNT using the following formula: […]
Score is 0 for GIPRCNT values of 100 or above, 50 for GIPRCNT values of 0, and 100 for GIPRCNT values of -100.

Question: With Cc1ccc(-c2csc(N/N=C/c3cccs3)n2)cc1 as the molecule, how does the growth read?
Answer: 86.5% (inactive)

Question: COc1ccc([C@H]2C(=O)N(c3cc(OC)c(OC)c(OC)c3)[C@@H]2c2ccc(OC)c(O)c2)cc1 was tested. Which growth did it give?
Answer: 22.2% (inactive)

Question: For C/C(=N\NC(N)=S)c1nnn(-c2ccc([N+](=O)[O-])cc2)c1C, which growth is on record?
Answer: 103% (inactive)

Question: How did the growth turn out when Cc1ccc(CSC2=C(Cl)CN(c3ccc(Cl)cc3)C2=O)cc1 was run?
Answer: 92.8% (inactive)

Question: For N#Cc1c(-c2cccs2)cc(-c2cnccn2)nc1SCC(=O)N/N=C/c1ccc(Cl)cc1, which growth is on record?
Answer: 97.6% (inactive)

Question: With N/C(=N\C(N)=N\c1nc2ccccc2s1)c1ccc(Cl)cc1 as the molecule, how does the growth read?
Answer: 57% (inactive)

Question: With CCN(CC)S(=O)(=O)c1ccc(-c2nc(C(Cl)Cl)nc3cc(-c4ccc(F)cc4)nn23)cc1 as the molecule, how does the growth read?
Answer: 6.42% (active)

Question: Which growth does the source give for Cc1ccc(/C=N/Nc2nc(Nc3ccccc3)nc(Nc3ccc(S(N)(=O)=O)cc3)n2)cc1 here?
Answer: 44% (inactive)

Question: For C#CCN(C)CCCOc1ccc(NCc2ccc(C(=O)NO)cc2)cc1Cl, which growth is on record?
Answer: 9.94% (active)

Question: Cc1ccc(C(=O)CSc2nnc(-c3ccc(-c4ccc(Cl)cc4)nc3C)o2)cc1 was tested. Which growth did it give?
Answer: 96.7% (inactive)

Question: For Cn1cc(-c2cc3ncnc(Nc4ccc(CC(=O)Nc5nc(C(C)(C)C)cs5)cc4)c3s2)cn1, which growth is on record?
Answer: 38.8% (inactive)

Question: Which growth does the source give for C#Cc1nc(/C=C/CCCCCCC(=O)NO)cs1 here?
Answer: -12.7% (active)

Question: For CCc1cc(OC(=O)N2CCC(N3CCCCC3)CC2)ccc1Nc1cc(-c2ccc(-n3cccn3)cc2)[nH]n1, which growth is on record?
Answer: 20.9% (inactive)

Question: With Cc1csc(/N=C(N)/N=C(\N)c2cccs2)n1 as the molecule, how does the growth read?
Answer: 101% (inactive)

Question: With O=C(CSc1nc2ccccc2c(=O)n1-c1ccccc1)N/N=C/c1ccc(Oc2ccc(Cl)cc2)cc1 as the molecule, how does the growth read?
Answer: 73.3% (inactive)

Question: Which growth does the source give for C#Cc1cc(C(=O)Nc2ccc(CNCCN3CCOCC3)c(C(F)(F)F)c2)ccc1C here?
Answer: 74.5% (inactive)

Question: O=C(CCCCCCNC(=O)C(O)(O)C(F)(F)F)Nc1ccc(-c2ccccc2)cc1 was tested. Which growth did it give?
Answer: 15.1% (inactive)

Question: For CN1CCN(c2ccc(Nc3nc(NCCCNS(=O)(=O)c4ccc(Cl)cc4)c4sccc4n3)cc2)CC1, which growth is on record?
Answer: 4.97% (active)

Question: For COc1cccc2c1C=CC1(O2)Oc2cccc(OC)c2C=C1C (stereo not given), which growth is on record?
Answer: 18.9% (inactive)

Question: How did the growth turn out when COc1ccc(/C=N\NC(=O)c2cnn(CC(O)c3ccccc3)c2N)cc1OCc1ccc(Cl)cc1 (stereo not given) was run?
Answer: 65.5% (inactive)

Question: For C#C[C@]1(O)CC[C@H]2[C@@H]3CC=C4c5sc(Nc6cc(Cl)ccc6OC)nc5CC[C@]4(C)[C@H]3CC[C@@]21C, which growth is on record?
Answer: -35.1% (active)

Question: How did the growth turn out when C/C(=N\NC(=O)Nc1ccccc1)c1nnn(-c2ccc([N+](=O)[O-])cc2)c1C was run?
Answer: 102% (inactive)

Question: With NCCNC(=O)c1cccc(COc2ccccc2NC(=O)c2cc(Cl)c(Cl)[nH]2)c1 as the molecule, how does the growth read?
Answer: 101% (inactive)

Question: For O=c1nc(Nc2ccc([N+](=O)[O-])cc2O)sc2ccccc12, which growth is on record?
Answer: 3.35% (active)

Question: Which growth does the source give for O=C(N/N=C\c1ccc([N+](=O)[O-])cc1)c1ccc2nc(-c3ccc(Br)cc3)[nH]c2c1 here?
Answer: 6.03% (active)

Question: How did the growth turn out when NC(=O)n1c(=O)n(-c2cccc(C(F)(F)F)c2)c(=O)c2cc(-c3ccc(F)cc3F)ccc21 was run?
Answer: -30.6% (active)

Question: O=C(CCCCCCNC(=O)c1csc(Br)n1)NO was tested. Which growth did it give?
Answer: 2.81% (active)

Question: How did the growth turn out when Cc1cc(NS(=O)(=O)c2ccc(NC(=O)CSc3nc4ccccc4c(=O)n3-c3ccccc3)cc2)no1 was run?
Answer: 110% (inactive)

Question: For CS(=O)(=O)c1ccc(/C(=N/N=C(N)N)c2ccc(F)cc2)cc1, which growth is on record?
Answer: 91.4% (inactive)

Question: How did the growth turn out when COc1ccc2c(c1)c(-c1nnc(N)nc1-c1c[nH]c3ccc(F)cc13)cn2C was run?
Answer: 28.2% (inactive)

Question: N#Cc1cnc2ccc(-c3cnc4n[nH]nc4c3)cc2c1N1CCc2cc(F)c(Cl)cc21 was tested. Which growth did it give?
Answer: 15.8% (inactive)

Question: For Cc1ccc(S(=O)(=O)c2nc(-c3ccc(F)cc3)oc2S(C)(=O)=O)cc1, which growth is on record?
Answer: 31.7% (inactive)

Question: How did the growth turn out when COc1cc(C(=O)c2cc(C(C)=O)c3ccc(C)cn23)cc(OC)c1OC was run?
Answer: 54.6% (inactive)

Question: With Cc1c(C(=O)/C=C/c2ccc(Cl)cc2)nnn1-c1ccc2oc(=O)ccc2c1 as the molecule, how does the growth read?
Answer: 54.2% (inactive)

Question: For Nn1c(=O)n(-c2cccc(C(F)(F)F)c2)c(=O)c2cc(-c3ccc(F)cc3F)ccc21, which growth is on record?
Answer: -19.1% (active)

Question: How did the growth turn out when COc1ccc2c(c1)C=CC1(O2)Oc2ccc(OC)cc2C=C1C (stereo not given) was run?
Answer: 19% (inactive)

Question: For CN(C)c1ccc(/C=N/Nc2nc(N/N=C/c3ccc(N(C)C)cc3)nc(N3CCCCC3)n2)cc1, which growth is on record?
Answer: 32.6% (inactive)

Question: With CN(C)CC(=O)Nc1nc(-c2cccc(NS(=O)(=O)c3cccc4c(N(C)C)cccc34)c2)cs1 as the molecule, how does the growth read?
Answer: 60.6% (inactive)

Question: For CC(C)=CCC[C@](C)(O)[C@H]1CC[C@]2(C)[C@@H]1CC[C@@H]1[C@@]3(C)CC[C@H](N)C(C)(C)[C@@H]3CC[C@]12C, which growth is on record?
Answer: -9.63% (active)

Question: With CC(=O)C1=C(C)NC(NNc2ccccc2)=NC1c1ccc([N+](=O)[O-])cc1 (stereo not given) as the molecule, how does the growth read?
Answer: 92.4% (inactive)
